Screening results (PubChem BioAssay)
SMN2 splice enh – increases expression of the SMN2 splice variant; HEK293 SMN2-luciferase splicing reporter, luminescence, 30-36 h; Potency, µM (top dose mostly 46.1 µM), usual class: activators; 210,000 compounds, 2.8% hits; also: nearly all actives have a fitted effect of over 55% in size
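HEK293 cells carry an SMN2 […]–luciferase reporter in which exon 7 inclusion puts luciferase in frame. Cells were plated 10-12 h before compound addition, then incubated 30-36 h at 37C. ONE-Glo luminescence was read; sodium butyrate at 4.5 mM final served as control.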
FLuc counter – firefly luciferase modulation, counter-screen for miR-21 project. P08659. purified FLuc, Km substrates, luminescence inhibition. Potency, µM (series often up to 57.5 µM), hits mostly inhibitors. 360,000 compounds, 6.9% hits. AID 588342; also: nearly all actives have a fitted effect of over 55% in size
Target sequence (P08659 whole entry, looked up): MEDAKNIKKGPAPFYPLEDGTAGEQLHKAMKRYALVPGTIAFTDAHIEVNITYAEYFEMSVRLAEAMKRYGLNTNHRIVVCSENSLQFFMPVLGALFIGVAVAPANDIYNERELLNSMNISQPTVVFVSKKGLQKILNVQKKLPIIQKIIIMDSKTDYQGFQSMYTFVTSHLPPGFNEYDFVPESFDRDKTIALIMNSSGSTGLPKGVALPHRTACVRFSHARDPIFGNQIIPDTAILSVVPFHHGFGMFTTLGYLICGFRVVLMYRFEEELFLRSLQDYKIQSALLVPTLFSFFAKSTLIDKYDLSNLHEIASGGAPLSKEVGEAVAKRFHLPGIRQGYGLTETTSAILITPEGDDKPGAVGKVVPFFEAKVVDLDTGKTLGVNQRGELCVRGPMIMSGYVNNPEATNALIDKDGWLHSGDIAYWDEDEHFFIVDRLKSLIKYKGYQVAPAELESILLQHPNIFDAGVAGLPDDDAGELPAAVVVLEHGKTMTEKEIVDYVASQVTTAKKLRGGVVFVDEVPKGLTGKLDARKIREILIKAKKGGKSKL
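Purified P. pyralis luciferase (10nM final) with 10uM D-luciferin and 10uM ATP (Km levels) in 50mM Tris acetate pH 7.5, 10mM Mg acetate, 0.01% Tween-20, 0.05% BSA; qHTS 6-point titration, ~60 µM downward; luminescence read.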
Rab9 promoter act – Rab9 promoter activation. Huh7 Rab9 promoter-luciferase reporter, luminescence, 24 h. Potency, µM (highest dose often 9.22 µM), most hits filed as activators. 320,000 compounds, 2.8% hits. AID 485297; also: nearly all actives have a fitted effect of over 60% in size
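Stable Rab9-luc Huh7, 1500 cells/well, 2 h settle; cmpd in DMSO, 24 h, 37 °C/5% CO2; luciferase reagent 10 min RT; luminescence.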
ELG1 genotoxic – induces genotoxicity in HEK293T cells with luciferase-tagged ELG1; Potency, µM (titrated, usually from 46 µM), usual class: activators; HEK293T ELG1-luciferase reporter, luminescence, 16 h; 330,000 compounds, 1.3% hits; also: nearly all actives have a fitted effect of over 60% in size
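Cells (2,000/well) expressing the ELG1-luciferase fusion are dosed by pin tool and kept 16 hr at 37 °C, 5% CO2. Signal comes from ONE-Glo luciferase reagent after 30 min at room temperature.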
NPC1 promoter act – activates the NPC1 promoter. Huh7 NPC1 promoter luciferase reporter, 24 h. Potency, µM (titrated, usually from 9.22 µM), actives largely listed as activators. 320,000 compounds, 2.4% hits. AID 485313; also: nearly all actives have a fitted effect of over 60% in size
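In 1536-well qHTS, Huh7 cells harboring an NPC1 promoter–luciferase construct received compound for 24 h; activation was quantified by luminescence following luciferase reagent addition.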
Of the large screens only hits and unclear results are named; the others gave an inactive call. A selection: hits, their analogues and other compounds. The true share with any hit is near 7.5%. Calls follow the shape of the dose curve; as a rule, active = well fitted curve in the direction sought with a large enough effect; inconclusive = small, poorly fitted or top-dose-only effect, or another doubt; inactive = no such curve, though single readings can be large; an effect the other way counts as inactive or inconclusive.

O=C(O)/C=C/C(=O)NNC(=O)c1cc(-c2ccccc2)n[nH]1	FLuc counter 10.7µM
CC(=O)Nc1cc(C(=O)N2CCc3ccccc3C2)ccc1Sc1ccc(F)cc1	none
CCCCOc1ccc(-c2nc(-c3cccnc3)no2)cc1	SMN2 splice enh 13µM, FLuc counter 4.3µM, Rab9 promoter act 2µM, ELG1 genotoxic 6.5µM, NPC1 promoter act 3.5µM
CCc1ccc(-c2cc3c(=O)n(CC(=O)NCCCN4CCN(C)CC4)ncn3n2)cc1	FLuc counter 2.4µM, Rab9 promoter act 2.8µM, ELG1 genotoxic inconclusive, NPC1 promoter act 2.8µM (no result: SMN2 splice enh)
O=C(Nc1nc(-c2ccccc2)cs1)c1ccccc1F	FLuc counter 16.9µM, Rab9 promoter act 3.55µM, ELG1 genotoxic inconclusive, NPC1 promoter act inconclusive (no result: SMN2 splice enh)
O=C(COc1ccc(Br)cc1Cl)NC(=O)NC1CCCC1	FLuc counter 9.5µM, Rab9 promoter act inconclusive, ELG1 genotoxic inconclusive (no result: SMN2 splice enh)
Cc1cc(C)nc(NS(=O)(=O)c2ccc(NC(=O)c3nc(SC(C)C)ncc3Cl)cc2)n1	FLuc counter inconclusive (no result: Rab9 promoter act, ELG1 genotoxic, NPC1 promoter act)
COc1ccc(/C=C/C(=O)OCC(=O)NCc2ccccc2Cl)cc1OC	none (no result: SMN2 splice enh, FLuc counter, Rab9 promoter act, NPC1 promoter act)
Cc1cn2c(N)c(C=C3C=C(Cl)C(=O)C(Cl)=C3)c(=O)nc2s1	FLuc counter 16.9µM
COc1ccc(C(=O)/C=C/c2cn(CN3CCN(C)CC3)c3ccccc23)cc1	FLuc counter 6µM, ELG1 genotoxic inconclusive
CC1CCN(c2nnc(-c3cccs3)c3ccccc23)CC1	FLuc counter 9.53µM
Cc1ccc2c(=O)cc(C(=O)Nc3nc4ccc(Cl)cc4s3)oc2c1C	none (no result: Rab9 promoter act, ELG1 genotoxic, NPC1 promoter act)
C=CCn1c(N)c(C(=O)Nc2ccccc2OC)sc1=S	FLuc counter inconclusive (no result: SMN2 splice enh)
O=C(Nc1cccc(C(=O)N2CCCCC2)c1)c1nsc2ccccc12	FLuc counter 5.36µM (no result: SMN2 splice enh, Rab9 promoter act, ELG1 genotoxic, NPC1 promoter act)
O=C(NC(=S)Nc1ccc2c(c1)OCCO2)c1cccc2ccccc12	SMN2 splice enh inconclusive, FLuc counter 15µM
CC1Cc2ccccc2N1C(=O)CSc1ncc(-c2ccc(F)cc2)n1C (stereo not given)	SMN2 splice enh 13µM, FLuc counter 1.9µM, Rab9 promoter act 1.1µM, ELG1 genotoxic inconclusive, NPC1 promoter act 3.5µM
O=[N+]([O-])c1ccccc1S(=O)(=O)Nc1ccc(-c2ccc(N3CCCC3)nn2)cc1	none (no result: SMN2 splice enh)
CCOc1ccc(-c2cc(C(=O)NCCc3ccccc3)c3c(-c4ccc(C)cc4)[nH]nc3n2)cc1	none (no result: SMN2 splice enh, Rab9 promoter act, ELG1 genotoxic, NPC1 promoter act)
CC1(C(=O)NCCN2CCOCC2)C=CC2(CCCCC2)N1C(=O)c1ccccc1 (stereo not given)	FLuc counter inconclusive
CN(C)c1ccc(C(=O)c2ccc(O)cc2O)cc1	SMN2 splice enh inconclusive, FLuc counter 10.7µM, ELG1 genotoxic inconclusive, NPC1 promoter act inconclusive
Cc1ccc(-n2nnc(-c3cc4ccccc4n3C)n2)cc1	FLuc counter 0.85µM, Rab9 promoter act 1.6µM, ELG1 genotoxic inconclusive, NPC1 promoter act 2.8µM (no result: SMN2 splice enh)
COc1ccc(-c2cc(C(=O)N3CCCC3)no2)cc1	FLuc counter 1.2µM, Rab9 promoter act 0.63µM, ELG1 genotoxic 2.9µM, NPC1 promoter act 0.4µM (no result: SMN2 splice enh)
Cc1cc(N/N=C/c2ccccc2F)nc(NCc2ccccc2)n1	FLuc counter 15µM (no result: SMN2 splice enh)
COc1ccc(-c2cc3ccccc3oc2=O)cc1NC(=O)c1ccc(Br)o1	SMN2 splice enh 3.2µM, Rab9 promoter act inconclusive, ELG1 genotoxic inconclusive, NPC1 promoter act inconclusive
CCOc1ccc(NC(=O)c2sc3nc(-c4ccc(OC)cc4)cn3c2C)cc1	none (no result: SMN2 splice enh, Rab9 promoter act, ELG1 genotoxic, NPC1 promoter act)
Cc1cc(C)n2nc(-c3ccc(Br)cc3)cc2n1	FLuc counter 2.7µM, Rab9 promoter act inconclusive, ELG1 genotoxic inconclusive, NPC1 promoter act 3.5µM (no result: SMN2 splice enh)
O=C(NCC1CCCO1)c1sc(=S)n2c1[nH]c(=O)c1ccc(C(=O)N3CCCCC3)cc12 (stereo not given)	FLuc counter 21µM
N#Cc1cccc(NC(=O)Cc2ccsc2)c1	none (no result: SMN2 splice enh)
COc1ccc2ccccc2c1/C=N/NC(=O)c1ccc(C)nc1	FLuc counter 21µM (no result: SMN2 splice enh)
CCOC(=O)c1c(C)nc(C)c(C(=O)OCC)c1-c1cccnc1	none (no result: SMN2 splice enh)
Nc1ccccc1-c1nnc(-c2ccc(-c3ccccc3)cc2)o1	SMN2 splice enh inconclusive, FLuc counter 3µM, Rab9 promoter act 3.2µM, ELG1 genotoxic 2.6µM, NPC1 promoter act 4µM
CCCCNC(=O)CCCCCNS(=O)(=O)c1ccc(Br)cc1	none
N#Cc1c(Cl)nsc1NC(=O)c1ccccc1	FLuc counter 15µM
CCOCCCNC(=O)C1CCN(c2nn3cc(-c4ccc(F)cc4)nc3s2)CC1	none (no result: SMN2 splice enh, Rab9 promoter act, ELG1 genotoxic, NPC1 promoter act)
CN(C)C(=O)c1cc(-c2ccccc2)no1	SMN2 splice enh inconclusive, FLuc counter inconclusive, Rab9 promoter act inconclusive, ELG1 genotoxic inconclusive
CCO/N=C(\C)c1c(O)c2ccccc2n(C)c1=O	none
COc1cccc(N2CCN(C(=O)c3oc4ccccc4c3NC(=O)CCc3cc(OC)no3)CC2)c1	none (no result: SMN2 splice enh)
Cc1nc(SCC(=O)Nc2nc3ccccc3s2)c(C#N)c(C)c1C	FLuc counter 2.1µM
O=C1CCC(/C=C/c2ccccc2)=NN1	none
CC(C)(C)c1ccc(S(=O)(=O)c2cnc(SCC(=O)Nc3ccc4c(c3)OCCO4)[nH]c2=O)cc1	FLuc counter 11µM (no result: Rab9 promoter act, ELG1 genotoxic, NPC1 promoter act)
